The values that follow come from PubChem BioAssay AID504911 (Southern Research Specialized Biocontainment Screening …, 2011).

SMILES strings stand for the structures. Entries with a potency or affinity are not part of this list. Calls of active or inactive are those of the source. The rule behind the calls is not given here.

The assay is described as follows: THP-1 cell cytotoxicity, cytotoxicity control, set 4 (AID 504911). As to conditions: THP-1 cytotoxicity; series mostly up to 100 µM.
For the compound `CC[C@@H](CO)NCCN[C@@H](CC)CO`, the outcome was inactive.
Consider `Cc1nc(SCC(=O)NC2CCCC2)[nH]c(=O)c1C`, for which the compound was called inactive.
As for `Cc1cc(=O)[nH]c(SCC(=O)NC2CCCCC2)n1`, the entry is “inactive”; as for `Cn1c(SCC(=O)NC2CCCCC2)nc2ccccc2c1=O`, “inactive”.
As for `O=c1[nH]c(=S)[nH]c2ccccc12`, the outcome was inactive.
As for `CCC(Sc1nc2ccccc2c(=O)[nH]1)C(=O)Nc1cccc(OC)c1` (configuration not stated), the entry is “inactive”; as for `Nc1cc(=O)[nH]c(SCC(=O)NC2CCCCC2)n1`, “inactive”.
As for `Cc1c[nH]c(=S)[nH]c1=O`, the entry is “inactive”; as for `Cc1[nH]c(=S)[nH]c(=O)c1C`, “inactive”; as for `Cc1ccc(NC(=O)CSc2nc3ccccc3c(=O)[nH]2)cc1Cl`, “inactive”.
In the case of `NNC(=O)c1ccncc1` it was “inactive”; in that of `CN(C)C(=O)CSc1nc2ccccc2c(=O)[nH]1`, “inactive”; in that of `COC(=O)c1ccc(CNc2c(N3CCCC3)c(=O)c2=O)cc1`, “inactive”.
For the compound `CN[C@@H]1[C@H](O[C@H]2[C@H](O[C@H]3[C@H](O)[C@@H](O)[C@H](N=C(N)N)[C@@H](O)[C@@H]3N=C(N)N)O[C@@H](C)[C@]2(O)C=O)O[C@@H](CO)[C@H](O)[C@H]1O`, the compound was classed as inactive.
Regarding `CCOC1OC(=O)C(Cl)=C1Nc1ccccc1C` (configuration not stated), the compound was called inactive.
As to `NC[C@H]1O[C@H](O[C@H]2[C@H](O)[C@@H](O[C@H]3O[C@H](CO)[C@@H](O)[C@H](N)[C@H]3O)[C@H](N)C[C@@H]2N)[C@H](O)[C@@H](O)[C@@H]1O`, the call was inactive.
As for `NC(=O)CSc1nc2ccccc2c(=O)[nH]1`, the entry is “inactive”; as for `CCOC(=O)CSc1nc(C)c(C)c(=O)[nH]1`, “inactive”.
In the case of `Cc1nc(SCC(=O)NCCC(C)C)[nH]c(=O)c1C` it was “inactive”.
As for `COc1ccc(NC(=O)CSc2nc3ccccc3c(=O)[nH]2)cc1`, the entry is “inactive”; as for `Cc1nc(SCC(=O)NC2CCCCC2)[nH]c(=O)c1C`, “inactive”; as for `O=C(CSc1nc2ccccc2c(=O)[nH]1)NC1CCCCC1`, “inactive”.
As for `COc1c(N2CCNC(C)C2)c(F)cc2c(=O)c(C(=O)O)cn(C3CC3)c12` (configuration not stated), the outcome was inactive.
Take `CC(C)CCNC(=O)CSc1nc2c(c(=O)[nH]1)CCC2`: the call was inactive.
For `CCC(Sc1nc2ccccc2c(=O)[nH]1)C(=O)NC1CCCCC1` (configuration not stated), the outcome was inactive.
In the case of `Cc1cc(=O)[nH]c(=S)[nH]1` it was “inactive”.
As for `Cc1nc(SCC(N)=O)[nH]c(=O)c1C`, the entry is “inactive”.
In the case of `CCC(Sc1nc2c(c(=O)[nH]1)CCC2)C(=O)Nc1cccc(OC)c1` (configuration not stated) it was “inactive”; in that of `CN1CCC(NC(=O)CSc2nc3ccccc3c(=O)[nH]2)CC1`, “inactive”; in that of `Cc1ccc(NC(=O)COC(=O)CCc2c[nH]c3ccccc23)cc1[N+](=O)[O-]`, “inactive”.
For the compound `Cc1cnc(SCC(=O)NC2CCCCC2)[nH]c1=O`, the compound was called inactive.
`CC1CCN(C(=O)CSc2nc3ccccc3c(=O)[nH]2)CC1`: the compound was classed as inactive.
